Measurements published in PubChem BioAssay AID1159580 (chemical genetic matrix, 2015).
“And” between values parts separate entries of the source, which are not always exact repeats. Identical values can stand only once. About 2,000 (36%) of roughly 5,500 compounds were called active. About 18% were inconclusive and are not listed. No stated cut-off is given here; in the data, active means normalized growth mostly below about 0.91 (no sharp cut-off); inconclusive means no clear call, values can overlap the other calls; inactive means mostly above about 0.92. The list shows a part of the results.

Experiment: chemical genetic growth profiling, strain panel (AID 1159580);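 further: tested at 20 µM; growth read once vehicle control cultures reached saturation at 30 °C; 1 = growth at the plate median or of vehicle wells; lower values mean less growth of the strain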
Conditions: S. cerevisiae deletion strains, growth OD

Measured: normalized growth

NC(=O)N1c2ccccc2CC(=O)c2ccccc21
inactive: locus YAL013W, strain DEP1, active compounds read low 0.996 | locus YAL021C, strain ccr4, active compounds read low 0.991 | locus YAL026C, strain drs2, active compounds read low 0.998 | locus YAL030W, strain snc1, active compounds read low 0.993 | locus YBL061C, strain skt5, active compounds read low 0.994 | locus YBR009C, strain hhf1, active compounds read low 0.942 | locus YBR021W, strain FUR4, active compounds read low 0.969 | locus YBR023C, strain chs3, active compounds read low 1 | locus YBR171W, strain sec66, active compounds read low 0.989 | locus YBR229C, strain ROT2, active compounds read low 0.993 | locus YBR231C, strain swc5, active compounds read low 0.974 | locus YBR279W, strain paf1, active compounds read low 0.99 | locus YCL011C, strain gbp2, active compounds read low 0.991 | locus YCL016C, strain dcc1, active compounds read low 1.01 | locus YCL029C, strain bik1, active compounds read low 0.978 | locus YCL069W, strain vba3, active compounds read low 0.956 | locus YCR088W, strain abp1, active compounds read low 0.976 | locus YDL005C, strain med2, active compounds read low 0.971 | locus YDL035C, strain GPR1, active compounds read low 0.996 | locus YDL040C, strain nat1, active compounds read low 0.992 | locus YDL074C, strain BRE1, active compounds read low 1.03 | locus YDL101C, strain DUN1, active compounds read low 0.992 | locus YDL134C, strain PPH21, active compounds read low 0.989 | locus YDL185W, strain tfp1, active compounds read low 0.976 | locus YDL192W, strain arf1, active compounds read low 0.975 | locus YDR001C, strain nth1, active compounds read low 0.979 | locus YDR069C, strain doa4, active compounds read low 0.963 | locus YDR101C, strain arx1, active compounds read low 0.994 | locus YDR137W, strain rgp1, active compounds read low 0.991 | locus YDR150W, strain NUM1, active compounds read low 1 | locus YDR159W, strain sac3, active compounds read low 0.931 | locus YDR162C, strain NBP2, active compounds read low 1.02 | locus YDR195W, strain ref2 0.927 | locus YDR297W, strain sur2, active compounds read low 0.988 | locus YDR318W, strain mcm21, active compounds read low 0.962 | locus YDR334W, strain swr1, active compounds read low 0.95 | locus YDR335W, strain msn5, active compounds read low 0.973 | locus YDR388W, active compounds read low 0.991 | locus YDR392W, strain spt3, active compounds read low 0.956 | locus YDR502C, strain sam2, active compounds read low 0.994 | locus YEL003W, strain gim4, active compounds read low 0.987 | locus YEL037C, strain rad23, active compounds read low 0.984 | locus YEL061C, strain CIN8 (second series), active compounds read low 0.98 | locus YEL061C, strain CIN8, active compounds read low 0.998 | locus YER015W, strain faa2, active compounds read low 0.993 | locus YER016W, strain bim1, active compounds read low 1.01 | locus YER110C, active compounds read low 0.975 | locus YER111C, strain swi4, active compounds read low 0.993 | locus YER155C, strain BEM2 (second series), active compounds read low 0.97 | locus YER155C, strain BEM2, active compounds read low 0.982 | locus YER167W, strain BCK2, active compounds read low 0.967 | locus YFR010W, strain ubp6, active compounds read low 0.947 | locus YGL078C, strain dbp3, active compounds read low 0.99 | locus YGL086W, strain mad1, active compounds read low 0.974 | locus YGL167C, strain pmr1, active compounds read low 0.968 | locus YGL173C, strain kem1, active compounds read low 0.948 | locus YGL227W, strain vid30, active compounds read low 1.01 | locus YGL240W, strain doc1, active compounds read low 0.948 | locus YGL248W, strain PDE1, active compounds read low 0.987 | locus YGL253W, strain hxk2, active compounds read low 0.966 | locus YGR078C, strain PAC10, active compounds read low 1.01 | locus YGR135W, strain pre9, active compounds read low 1 | locus YGR229C, strain SMI1, active compounds read low 1 | locus YGR252W, strain gcn5, active compounds read low 0.922 | locus YHR013C, strain ard1, active compounds read low 0.995 | locus YHR027C, strain rpn1, active compounds read low 0.972 | locus YHR030C, strain SLT2, active compounds read low 0.983 and 0.997 | locus YHR079C, strain IRE1 (second series), active compounds read low 0.968 | locus YHR079C, strain IRE1, active compounds read low 0.997 | locus YHR094C, strain hxt1, active compounds read low 0.978 | locus YHR129C, strain ARP1, active compounds read low 0.99 | locus YHR142W, strain chs7, active compounds read low 0.977 | locus YHR200W, strain rpn10, active compounds read low 0.97 | locus YIL066C, strain RNR3, active compounds read low 0.991 | locus YIL073C, strain SPO22, active compounds read low 0.955 | locus YIL125W, strain kgd1, active compounds read low 0.998 | locus YIR030C, strain dcg1, active compounds read low 0.981 | locus YJL092W, strain hpr5, active compounds read low 0.995 | locus YJL095W, strain BCK1 (second series), active compounds read low 0.997 | locus YJL095W, strain BCK1, active compounds read low 1.02 and 0.994 | locus YJL115W, strain asf1, active compounds read low 0.992 | locus YJL129C, strain trk1, active compounds read low 0.995 | locus YJL134W, strain LCB3, active compounds read low 0.99 | locus YJL154C, strain vps35, active compounds read low 0.992 | locus YJL164C, strain tpk1, active compounds read low 0.972 | locus YJL166W, strain qcr8, active compounds read low 0.941 | locus YJL168C, strain set2, active compounds read low 0.985 | locus YJL187C, strain SWE1 (second series), active compounds read low 1 | locus YJR043C, strain POL32, active compounds read low 0.979 | locus YJR066W, strain TOR1, active compounds read low 0.946 | locus YJR075W, strain HOC1, active compounds read low 1.05
